This excerpt belongs to a sample that is enriched for hits.
RECQ1 inh-1 = qHTS Assay for Inhibitors of RecQ-Like Dna Helicase 1 (RECQ1); RECQ1 DNA unwinding, red fluorescence kinetic read; Potency, µM (titrated, usually from 57.3 µM), for the others: top-dose activity, negative = inhibition, usual class: inhibitors; 0.54% of 240,000 active;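 also: plate controls were vehicle for no effect and no enzyme for full effect; nearly all actives have a fitted effect of over 30% in size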
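50 nM RECQ1T1 preincubated 15 min with compound in Tris pH 8.0 buffer with MgCl2, DTT, Tween-20 and 2.5 ug/ml poly(dI-dC); started with 200 nM TAMRA/BHQ-2 forked duplex and 2 mM ATP. Unwinding read as fluorescence (525/598 nm), two reads 2 h apart.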
KDM4E inh = qHTS Assay for Inhibitors of Human Jumonji Domain Containing 2E (JMJD2E); Potency, µM (highest dose often 57.1 µM), inactives show top-dose activity change, negative = inhibition, usual class: inhibitors; 1.6% of 230,000 active; AID 2147, 2009; JMJD2E catalytic domain, FDH-coupled NADH fluorescence (FDH is formaldehyde dehydrogenase); Lysine-specific demethylase 4E (Homo sapiens), B2RXH2; active = well fitted inhibition curve with a large enough effect, not every such curve was filed as active; inconclusive = small, poorly fitted or top-dose-only effect, or another doubt; inactive = no such curve, though single readings can be large or run the other way;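 also: 0% = wells with enzyme and -100% = buffer wells without enzyme; nearly all actives have a fitted effect of over 50% in size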
RGS12 GoLoco inh = qHTS Assay for Inhibitors of RGS12 GoLoco Motif Activity (Red Fluorophore); Guanine nucleotide-binding protein G(i) subunit alpha-1 (Homo sapiens), P63096; Gai1:RGS12 GoLoco peptide FP, rhodamine, 10 min; Potency, µM (series often up to 61.6 µM), for the others: top-dose activity, negative = inhibition, usual class: inhibitors; 0.44% of 230,000 active; active = well fitted inhibition curve with a large enough effect, not every such curve was filed as active; inactive = no such curve, though single readings can be large or run the other way; also: nearly all actives have a fitted effect of over 30% in size
APE1 inh = qHTS Assay for Inhibitors of the Human Apurinic/apyrimidinic Endonuclease 1 (APE1). recombinant APE1, TAMRA/BHQ-2 abasic DNA cleavage fluorescence. DNA repair nuclease/redox regulator APEX1 (Homo sapiens), P27695. Potency, µM (titrated, usually from 65.8 µM), for inactives: top-dose activity change, negative = inhibition, actives largely listed as inhibitors. AID 2517, 2012. 0.35% of 350,000 active;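 also: plate controls were vehicle for no effect and reference inhibitor for full effect; nearly all actives have a fitted effect of over 55% in size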
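0.75 nM APE1 + cpd, 15 min RT; start w/ 50 nM TAMRA/BHQ-2 THF-abasic dsDNA; kinetic fluor 525/598 nm ×3 reads @60 s; Δ(read3−read1); normalized to DMSO and NSC13755 control wells.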
L3MBTL1 block = qHTS Assay for the Inhibitors of L3MBTL1 | Lethal(3)malignant brain tumor-like protein 1 (Homo sapiens), Q9Y468 | Potency, µM (titrated, usually from 57.1 µM), for inactives: at the highest dose activity, negative = inhibition, actives largely listed as inhibitors | AID 485360, 2010 | AlphaScreen L3MBTL1–H3K9me1 peptide binding | 0.66% of 230,000 active; also: nearly all actives have a fitted effect of over 60% in size
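Read-out is AlphaScreen signal from streptavidin donor and nickel chelate acceptor beads (10 ug/mL final each) bridging L3MBTL1 (50 nM) and biotinylated K9-monomethylated H3(1-15) peptide (75 nM), after 30 min compound exposure at room temperature.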
BLM helicase inh = qHTS Assay for Inhibitors of Bloom's syndrome helicase (BLM); recombinant BLM DNA unwinding, fluorescence dequenching; 0.2% of 350,000 active; RecQ-like DNA helicase BLM (Homo sapiens), P54132; Potency, µM (highest dose often 56.1 µM), for the others: top-dose activity change, negative = inhibition, most hits filed as inhibitors; AID 2528, 2010;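 also: plate controls were vehicle for no effect and no enzyme for full effect; nearly all actives have a fitted effect of over 35% in size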
Target sequence (P54132 whole entry, looked up): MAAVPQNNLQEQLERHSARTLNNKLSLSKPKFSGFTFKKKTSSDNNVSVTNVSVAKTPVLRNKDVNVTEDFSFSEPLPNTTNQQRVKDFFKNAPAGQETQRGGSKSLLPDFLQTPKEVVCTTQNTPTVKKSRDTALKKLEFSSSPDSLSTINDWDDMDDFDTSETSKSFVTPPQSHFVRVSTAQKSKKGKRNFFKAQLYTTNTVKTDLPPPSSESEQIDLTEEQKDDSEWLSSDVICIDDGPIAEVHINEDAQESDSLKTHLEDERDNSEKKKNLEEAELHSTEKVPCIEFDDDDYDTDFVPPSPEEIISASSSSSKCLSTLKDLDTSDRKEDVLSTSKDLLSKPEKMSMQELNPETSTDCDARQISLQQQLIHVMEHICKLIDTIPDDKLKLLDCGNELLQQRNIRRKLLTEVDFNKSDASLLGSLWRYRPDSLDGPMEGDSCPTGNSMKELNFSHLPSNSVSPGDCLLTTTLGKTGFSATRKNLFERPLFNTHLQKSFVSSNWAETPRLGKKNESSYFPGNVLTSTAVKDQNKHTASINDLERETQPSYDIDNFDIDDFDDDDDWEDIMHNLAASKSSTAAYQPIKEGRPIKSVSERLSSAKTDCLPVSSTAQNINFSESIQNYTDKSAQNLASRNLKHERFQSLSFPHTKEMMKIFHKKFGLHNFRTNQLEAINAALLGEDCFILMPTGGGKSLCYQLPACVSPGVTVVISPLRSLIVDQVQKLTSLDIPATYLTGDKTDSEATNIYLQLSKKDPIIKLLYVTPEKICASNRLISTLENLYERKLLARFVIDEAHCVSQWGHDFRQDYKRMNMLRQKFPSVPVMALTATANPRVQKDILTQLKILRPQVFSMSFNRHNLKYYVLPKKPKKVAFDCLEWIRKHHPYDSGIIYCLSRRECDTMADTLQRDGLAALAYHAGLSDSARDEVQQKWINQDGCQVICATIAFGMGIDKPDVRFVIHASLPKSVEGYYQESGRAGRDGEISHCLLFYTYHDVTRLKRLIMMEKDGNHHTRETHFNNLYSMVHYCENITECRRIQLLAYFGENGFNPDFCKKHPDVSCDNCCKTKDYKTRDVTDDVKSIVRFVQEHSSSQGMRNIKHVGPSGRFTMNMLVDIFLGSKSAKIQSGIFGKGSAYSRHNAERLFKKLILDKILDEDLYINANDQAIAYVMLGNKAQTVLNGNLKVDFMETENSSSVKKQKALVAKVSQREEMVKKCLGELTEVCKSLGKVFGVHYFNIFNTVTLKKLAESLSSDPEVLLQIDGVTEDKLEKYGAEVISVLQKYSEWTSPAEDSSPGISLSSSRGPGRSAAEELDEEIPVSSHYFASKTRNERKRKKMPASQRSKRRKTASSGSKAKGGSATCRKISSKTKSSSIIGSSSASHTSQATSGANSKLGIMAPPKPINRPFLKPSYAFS
RECQ1 conf = Confirmation qHTS Assay for Inhibitors of RecQ-Like Dna Helicase 1 (RECQ1) | shares compounds with RECQ1 inh-1 | RECQ1 helicase DNA unwinding, fluorescence | Potency, µM (doses to about 229 µM), for the others: at the top dose activity change, negative = inhibition, most hits filed as inhibitors | 28% of 610 active | AID 2708, 2010; also: nearly all actives have a fitted effect of over 45% in size
RECQ1 ADP FP = Counterscreen for RECQ1 Inhibitors: ADP Fluorescence Polarization Displacement Assay; shares compounds with RECQ1 inh-1; ADP fluorescence polarization displacement counterscreen; Potency, µM (highest dose often 228 µM), for the others: top-dose activity change, negative = inhibition, actives largely listed as inhibitors; 27% of 530 active; AID 2711, 2010; also: nearly all actives have a fitted effect of over 45% in size
RECQ1 inh-2 = Confirmation qHTS Assay for Inhibitors of RecQ-Like Dna Helicase 1 (RECQ1) - Round 2 Cherry Picks; shares compounds with RECQ1 inh-1; recombinant RECQ1 DNA unwinding, red fluorescence; Potency, µM (doses to about 119 µM), inactives show at the highest dose activity, negative = inhibition, actives largely listed as inhibitors; 15% of 1,100 active; AID 504841, 2011; also: nearly all actives have a fitted effect of over 50% in size
* = called active by the depositor; i = inactive; u = inconclusive; x = no result shown; ! = not active in a repeat. Unless noted, calls follow the shape of the dose curve; as a rule, active = well fitted curve in the direction sought with a large enough effect; inconclusive = small, poorly fitted or top-dose-only effect, or another doubt; inactive = no such curve, though single readings can be large; an effect the other way counts as inactive or inconclusive. Unless noted, % is scaled to controls: 0 for no effect and ±100 for the full control effect; potency is read from the fitted curve at half-maximal effect.

SMILES	RECQ1 inh-1	KDM4E inh	RGS12 GoLoco inh	APE1 inh	L3MBTL1 block	BLM helicase inh	RECQ1 inh-2	others
COc1ccc(-c2nn(-c3ccccc3)cc2/C=C/C(=O)O)cc1[N+](=O)[O-]	u	-5%	21%	-9%	u	10%	-5%
C=CCCCCCCCCCCC/C=C/C(O)COC(C)=O (stereo not drawn)	u	-3%	2%	0%	x	-2%	x
CCn1c(=O)c(C(=O)NNS(=O)(=O)c2ccc(Br)cc2)c(O)c2ccccc21	u	u	0%	8%	5%	-15%	u
COC(=O)c1ccccc1NC1=C/C(=N\S(=O)(=O)c2cccs2)c2ccccc2C1=O	-4%	u	-19%	u	x	6%	x
CCN(C(=O)C(C)N1C(=O)/C(=C/c2ccco2)SC1=S)C1CCS(=O)(=O)C1 (stereo not drawn)	x	x	x	-6%	x	-22%	x
O=C(Cc1cccs1)NC1C(=O)N2C(C(=O)[O-])=C(C[n+]3ccccc3)CSC12 (stereo not drawn)	u	u	18%	x	x	-22%	x	RECQ1 conf=u;RECQ1 ADP FP=6.3µM*
Cc1ccc(Cn2cnc3c(cnn3C(C)(C)C)c2=O)cc1F	x	x	x	-3%	x	x	x
CN(N=O)C(=O)N[C@H]1C(O)OC(CO)[C@@H](O)[C@H]1O (stereo partly drawn)	i	4%	3%	-3%	x	0%	x
CS(=O)(=O)c1ccc2nc(NC(=O)c3ccc(NS(=O)(=O)c4ccc(F)c(F)c4)cc3)sc2c1	32µM*	u	4%	-6%	x	-12%	-21%
O=C1NC(=S)N/C1=C/c1ccc(-c2c(Br)cc([N+](=O)[O-])cc2Br)o1	-29%	-12%	-30%	-11%	u	-15%	x
CCOc1cc(C#N)ccc1OCC(=O)NNC(=O)CC1CCS(=O)(=O)C1 (stereo not drawn)	x	x	x	7%	3%	x	x
CC(C)(C)OC(=O)C[C@@H]1C/C=C\C[C@H](CC(=O)N[C@H](CO)Cc2ccccc2)C(=O)N2CCC[C@H]2COC1=O	x	x	x	-16%	5%	x	x
COc1ccc(N2CCN(C(=O)c3ccc4nc(N5CCC(C)CC5)sc4c3)CC2)cc1	x	x	x	x	x	-5%	x
CCn1c(C)c(C2=CCN(S(=O)(=O)c3ccccc3)CC2)c2ccccc21	25µM*	u	73%	-10%	-14%	-6%	u	RECQ1 conf=50µM*
Cc1ccc(C)c(Cn2c(=O)n(CCCCC(=O)NCc3ccccc3Cl)c(=O)c3ccccc32)c1	x	x	x	x	x	-1%	x
CCCCCCc1nc2ccccc2c(=O)n1NC(=O)c1c(O)c2cccc3c2n(c1=O)CCC3	-6%	-7%	2%	0%	x	-1%	x	RECQ1 conf=-12%;RECQ1 ADP FP=13%
COc1cc(/C=N/N2C(=O)CSC2=S)cc(Br)c1O	35µM*	u	304%	u	32µM*	-6%	x	RECQ1 conf=u

Screens (PubChem BioAssay)
